Records with an inconclusive call do not appear. Calls of active or inactive are those of the source. The call rests on the fitted dose curve; in most records, active means well fitted inhibition curve with a large enough effect; inconclusive means small, poorly fitted or top-dose-only effect; inactive means no such curve, though single readings can be large or run the other way.

Sequence of Rap guanine nucleotide exchange factor 3 (Homo sapiens) (O95398 whole entry, looked up): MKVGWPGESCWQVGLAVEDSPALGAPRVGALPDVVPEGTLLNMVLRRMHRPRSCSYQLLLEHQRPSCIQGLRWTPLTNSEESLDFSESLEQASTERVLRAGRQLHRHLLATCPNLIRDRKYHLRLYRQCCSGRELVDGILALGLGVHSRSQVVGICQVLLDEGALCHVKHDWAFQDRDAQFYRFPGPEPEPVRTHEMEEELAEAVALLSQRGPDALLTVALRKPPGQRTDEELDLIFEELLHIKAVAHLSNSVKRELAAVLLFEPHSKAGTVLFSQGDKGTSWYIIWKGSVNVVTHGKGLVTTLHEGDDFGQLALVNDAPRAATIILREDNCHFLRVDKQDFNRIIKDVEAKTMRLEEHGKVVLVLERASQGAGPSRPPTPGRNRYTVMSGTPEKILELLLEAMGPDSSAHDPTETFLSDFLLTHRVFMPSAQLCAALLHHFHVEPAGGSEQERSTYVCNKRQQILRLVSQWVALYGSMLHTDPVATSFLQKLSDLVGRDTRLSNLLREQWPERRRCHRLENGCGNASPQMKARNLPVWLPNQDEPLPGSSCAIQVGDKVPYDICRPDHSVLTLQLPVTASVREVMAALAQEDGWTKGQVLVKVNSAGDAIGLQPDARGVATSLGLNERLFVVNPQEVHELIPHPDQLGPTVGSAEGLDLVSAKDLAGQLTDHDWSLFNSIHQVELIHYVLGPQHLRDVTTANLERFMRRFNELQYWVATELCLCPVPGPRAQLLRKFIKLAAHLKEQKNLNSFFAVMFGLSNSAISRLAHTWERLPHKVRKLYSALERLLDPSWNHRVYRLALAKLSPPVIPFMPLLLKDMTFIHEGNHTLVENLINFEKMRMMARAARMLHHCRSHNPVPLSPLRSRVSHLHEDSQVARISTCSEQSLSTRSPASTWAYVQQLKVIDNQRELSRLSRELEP

The assay addresses Rap guanine nucleotide exchange factor 3 (Homo sapiens) (UniProt O95398). The experiment in a line: Confirmatory qHTS for antagonist of cAMP-regulated guanine nucleotide exchange factor 3 (EPAC1) (AID 1645880). Further: nearly all actives have a fitted effect of over 55% in size. The conditions noted are these: EPAC1 Rap1B-BODIPY-GDP exchange, fluorescence; series mostly up to 115 µM. A digest of the protocol:
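Nucleotide exchange uses 100 nM EPAC1, 250 nM RAP1B-BODIPY-GDP and 50 uM GDP, with compounds in a concentration-titration series. After 5 min at room temperature, fluorescence (480 nm ex/540 nm em) is read every 5 min for 30 min. Data are normalized to control ATA and DMSO.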
As for `NC(=O)Oc1ccc(Cc2ccccc2)cc1`, the call was inactive.

For the compound `O=C(NNCS(=O)(=O)O)c1ccncc1`, the result was inactive.

For `COc1ccc(/C=C/C(=O)O)cc1`, the outcome was inactive.

With `CCCCC(=O)O[C@H]1CC[C@H]2[C@@H]3CCc4cc(O)ccc4[C@H]3CC[C@]12C`, the compound was classed as inactive.

With `CC(C)[C@@H](C)/C=C/[C@@H](C)[C@H]1CC[C@H]2/C(=C/C=C3\C[C@@H](O)CC[C@@H]3C)CCC[C@]12C`, the compound was called inactive.

Consider `COc1ccc2c(c1)N(C[C@H](C)CN(C)C)c1ccccc1S2`, for which the call was inactive.

As to `CCOC(=O)Oc1c(OC)cc(C(=O)O[C@@H]2C[C@@H]3CN4CCc5c([nH]c6cc(OC)ccc56)[C@H]4C[C@@H]3[C@H](C(=O)OC)[C@H]2OC)cc1OC`, the compound was called inactive.

Take `CSc1nc2cc(Oc3cccc(Cl)c3Cl)c(Cl)cc2[nH]1`: the outcome was inactive.

`COc1cc(NCCCC(C)N)c2ncccc2c1` (stereo not given): the outcome was inactive.

On to `CC1CC(OC(=O)C(O)c2ccccc2)CC(C)(C)C1` (stereo not given), for which the result was inactive.

Values taken from PubChem BioAssay (NCATS).
